Where “and” joins values, the source holds several entries; their conditions need not be identical. Equal entries are not always repeated. Records with an inconclusive call do not appear. Calls of active or inactive are those of the source. Unless noted, calls come from the whole dose curve; as a rule, active = well fitted curve in the direction sought with a large enough effect; inconclusive = small, poorly fitted or top-dose-only effect, or another doubt; inactive = no such curve, though single readings can be large; an effect the other way counts as inactive or inconclusive.
Assays:
[1] = target: Alpha-galactosidase A (Homo sapiens) (UniProt P06280); experiment: Counterscreen for Glucocerebrosidase Inhibitors: qHTS Assay for Human alpha-Galactosidase at pH 4.5 (AID 992); note: 0% is about no effect
Alpha-galactosidase A (Homo sapiens), sequence (P06280 whole entry, looked up): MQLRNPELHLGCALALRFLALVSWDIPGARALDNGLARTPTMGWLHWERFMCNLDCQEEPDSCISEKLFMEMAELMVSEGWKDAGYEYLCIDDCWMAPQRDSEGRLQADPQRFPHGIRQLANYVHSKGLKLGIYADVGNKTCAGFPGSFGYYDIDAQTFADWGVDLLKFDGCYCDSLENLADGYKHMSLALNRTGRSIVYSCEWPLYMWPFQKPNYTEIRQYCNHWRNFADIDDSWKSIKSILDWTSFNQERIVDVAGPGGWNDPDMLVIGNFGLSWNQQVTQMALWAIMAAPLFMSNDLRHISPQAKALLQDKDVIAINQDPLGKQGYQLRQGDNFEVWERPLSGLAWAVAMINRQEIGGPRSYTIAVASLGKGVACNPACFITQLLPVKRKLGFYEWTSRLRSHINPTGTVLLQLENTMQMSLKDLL
Procedure, shortened: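 Each compound is preincubated briefly with 2 nM enzyme before substrate addition (80 uM); plates then sit 20 min at ambient temperature, are quenched with 1M NaOH/1M glycine, and read fluorometrically.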

[2] = target: alpha-glucosidase (Oryza sativa, rice) (UniProt Q653V4); experiment: Counterscreen for Glucocerebrosidase Inhibitors: qHTS Assay for Rice alpha-Glucosidase at pH 5.0 (AID 997);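 note: 0% = full activity with enzyme and -100% = basal without enzyme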
Procedure, shortened: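 Endpoint fluorogenic assay at pH 5.0: compounds (0.7 nM to 77 uM) titrated against 4 nM rice enzyme and 400 uM 4-MU-alpha-glucoside for 20 min at room temperature; NaOH/glycine stop, read ex 365/em 440 nm, Hill-fitted AC50.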

[3] = qHTS Assay for Lipid Storage Modulators (AID 1519; calls by dose curve; for activity change, negative = inhibition: % is set by controls: 0 for no effect and ±100 for the full control effect); conditions: Drosophila S3 cells, BODIPY lipid droplet/cell ratio, laser cytometry, cells loaded with oleic acid
Procedure, shortened: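 Cells seeded at 5,000 per well were treated with compounds over a concentration series and loaded with oleic acid (400 uM, as added). Lipid droplet fluorescence (488 nm excitation, 500-530 nm channel) was read by laser-scanning cytometry and normalized to 20 uM Triacsin C.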

[4] = target: DNA repair nuclease/redox regulator APEX1 (Homo sapiens) (UniProt P27695); experiment: qHTS Validation Assay for Inhibitors of the Human Apurinic/apyrimidinic Endonuclease 1 (APE1) (AID 1705;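 note: TAMRA fluorescence gain over two minutes as APE1 cuts a quenched THF abasic duplex; % is set by controls: 0 for no effect and ±100 for the full control effect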)
DNA repair nuclease/redox regulator APEX1 (Homo sapiens), sequence (P27695 whole entry, looked up): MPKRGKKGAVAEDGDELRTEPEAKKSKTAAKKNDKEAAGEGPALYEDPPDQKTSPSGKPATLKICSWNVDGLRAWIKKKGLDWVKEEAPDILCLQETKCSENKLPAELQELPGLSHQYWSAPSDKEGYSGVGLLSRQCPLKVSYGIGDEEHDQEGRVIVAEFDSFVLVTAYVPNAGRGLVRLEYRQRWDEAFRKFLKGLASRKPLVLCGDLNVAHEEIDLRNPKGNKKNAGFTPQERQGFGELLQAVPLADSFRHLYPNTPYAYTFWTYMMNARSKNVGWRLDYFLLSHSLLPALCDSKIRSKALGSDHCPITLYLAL
Procedure, shortened: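 Activity read as rising fluorescence (598 nm emission, 525 nm excitation) from incision of a TAMRA/BHQ-2 duplex carrying a THF abasic site (50 nM). Compound and enzyme sat 15 min at RT before substrate start; signal change between first and third 60-s reads.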

[5] = Counterscreen for APE1 Inhibitors: Fluorescent Dye Displacement Validation Assay (AID 1707);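 note: plate controls were ThO with dsDNA and no compound for no effect and ThO without dsDNA for full effect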
Procedure, shortened: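 Loss of Thiazole Orange fluorescence marks promiscuous DNA binders. The dye (250 nM) is mixed with 50 nM abasic-site dsDNA in pH7.5 Tris buffer containing MgCl2, then compounds are added and emission is read once.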

[6] = target: Endonuclease 4 (Escherichia coli (strain K12)) (UniProt P0A6C1); experiment: Counterscreen for APE1 Inhibitors: qHTS Validation Assay for Inhibitors of Endonuclease IV (AID 1708); note: % is set by controls: 0 for no effect and ±100 for the full control effect
Procedure, shortened: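 Conditions: 2 nM enzyme, 50 nM TAMRA/BHQ-2 substrate, pH 7.5 Tris buffer with 2 mM MgCl2, RT. Compound preincubation 15 min; readout three fluorescence reads 60 s apart, third-minus-first.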

[7] = qHTS for differential inhibitors of proliferation of Plasmodium falciparum line 7G8 (AID 1815);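 note: parasite growth measured after three days of incubation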; note: potency is the fitted concentration of half-maximal effect;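 for activity change, negative = inhibition: plate controls were vehicle wells for no effect and reference inhibitor wells for full effect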
[8] = qHTS for differential inhibitors of proliferation of Plasmodium falciparum line 3D7 (AID 1876); note: potency is the fitted concentration of half-maximal effect
[9] = qHTS for differential inhibitors of proliferation of Plasmodium falciparum line D10 (AID 1877);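 note: parasites grown with compound for 72 h before DNA staining; plate controls were vehicle wells for no effect and reference inhibitor wells for full effect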
[10] = qHTS for differential inhibitors of proliferation of Plasmodium falciparum line Dd2 (AID 1882); conditions: Potency: Plasmodium falciparum Dd2 proliferation inhibition;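 note: plate controls were DMSO vehicle for no effect and 0.29 µM artemisinin for full effect; nearly all actives have a fitted effect of over 65% in size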
Procedure, shortened: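 SYBR Green DNA fluorescence (ex 485, em 535 nm) after overnight lysis quantifies parasite growth; compound exposure lasted 72 h at 37 C on infected red cells at 2.5% hematocrit, 0.3% parasitemia (final). Artemisinin 0.29 uM and vehicle wells define normalization.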

[11] = qHTS for differential inhibitors of proliferation of Plasmodium falciparum line HB3 (AID 1886); conditions: Potency: Plasmodium falciparum HB3 proliferation inhibition;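 note: parasites grown with compound for 72 h before SYBR Green readout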; note: potency is the fitted concentration of half-maximal effect;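 for activity change, negative = inhibition: plate controls were vehicle for no effect and reference inhibitor for full effect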
[12] = qHTS Assay for Modulators of Human Peripheral Myelin Protein 22 (PMP22) Expression/Activity (AID 1967; active = well fitted curve in the direction sought with a large enough effect in the signal ratio; the % refers to the signal ratio;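 note: 0% = untreated cells and 100% end not stated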)
Procedure, shortened: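 Readout is the corrected green/red luminescence ratio after 24 h compound exposure, normalised to untreated cells (0%). Engineered MSC80 mouse Schwann cells express green luciferase from the mouse Pmp22 promoter and red luciferase from EF-alpha as internal control.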

[13] = Cell Viability - LYMP2-020 (AID 986);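 note: cells exposed to compound for 24 h at 37 °C; nearly all actives have a fitted effect of over 55% in size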; note: potency is the fitted concentration of half-maximal effect
Procedure, shortened: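 Seed 2500 cells per well and incubate 5 hr at 37 C. Add compounds at a concentration series and incubate 24 hr at 37 C. Add CellTiter-Glo, wait 30 min at RT, read luminescence, and fit a Hill curve for AC50.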

[14] = Cell Viability - LYMP2-022 (AID 987); note: nearly all actives have a fitted effect of over 55% in size; note: potency is the fitted concentration of half-maximal effect
Procedure, shortened: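 Cells were seeded at 2500 per well, rested 5 hr at 37 C, and treated with titrated compounds for 24 hr at 37 C. Cellular ATP was then quantified by luciferase luminescence, and AC50 values were derived from Hill-modelled concentration-response curves.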

[15] = Cell Viability - LYMP2-024 (AID 988); note: nearly all actives have a fitted effect of over 60% in size; note: potency is the fitted concentration of half-maximal effect
Procedure, shortened: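 qHTS cytotoxicity, human lymphoblastoid line, complete medium; 24 h cpd treatment, 37 C; CellTiter-Glo ATP luminescence readout; tetraoctylammonium bromide positive control; AC50 via Hill fit.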

[16] = Cell Viability - LYMP2-026 (AID 989);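 note: cells exposed to compound for 24 h at 37 °C; nearly all actives have a fitted effect of over 50% in size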; note: potency is the fitted concentration of half-maximal effect
Procedure, shortened: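 Cells are seeded at 2500 per well and held 5 hr at 37 C. Compounds are added in concentration series for 24 hr, then CellTiter-Glo reagent is applied and luminescence read.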

[17] = Cell Viability - LYMP1-002 - Assay at 24 hr (AID 993); note: potency is the fitted concentration of half-maximal effect
Procedure, shortened: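 Acute toxicity is measured as concentration-dependent loss of cellular ATP in a human lymphoblastoid line (Coriell LYMP1-002) after 24 h treatment in complete medium. ATP is quantified by luciferase luminescence and AC50 derived by Hill modelling.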

[18] = qHTS for differential inhibitors of proliferation of Plasmodium falciparum line W2 (AID 1883); conditions: Potency: Plasmodium falciparum W2 proliferation inhibition;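 note: parasites grown with compound for 72 h before lysis and staining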; note: potency is the fitted concentration of half-maximal effect;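 for activity change, negative = inhibition: 0% = vehicle wells and -100% = control inhibitor wells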
[19] = qHTS for differential inhibitors of proliferation of Plasmodium falciparum line GB4 (AID 1816); conditions: Potency: Plasmodium falciparum GB4 proliferation inhibition;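 note: parasite growth measured after 72 h incubation; 0% = vehicle DMSO and -100% = reference inhibitor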
[20] = measured here: cell count channel max response
[21] = measured here: lipid channel max response

CCCC1O[C@@H]2C[C@H]3[C@@H]4CCC5=CC(=O)C=C[C@]5(C)[C@H]4[C@@H](O)C[C@]3(C)[C@]2(C(=O)CO)O1 (stereo partly specified)
inactive: outcome [1] | outcome [2]

C[C@@H]1C(=O)NC2=Nc3cccc(Cl)c3CN21
-20.8%: max response [3, 20]
-17.8%: max response [3, 21]
inactive: outcome [1] | outcome [2] | activity change, negative = inhibition ([3]; at 57.5 µM (top of the series)) 2.07% | Potency [4] | outcome [5] | outcome [6] | Potency [7] | Potency [8] | Potency [9] | Potency [10] | Potency [11] | outcome [12]

O=c1ccc2ccccc2o1
inactive: Potency [13] | Potency [14] | Potency [15] | Potency [16] | Potency [17]

Oc1ccc(O)cc1
3.88% and -20.5%: max response [3, 20]
active: Potency [13] 50.1 µM | Potency [14] 39.8 µM | Potency [15] 50.1 µM | Potency [17] 39.8 µM | Potency [7] 8.91 µM | Potency [8] 11.2 µM | Potency [18] 12.6 µM | Potency [11] 12.6 µM
3.65% and -23.9%: max response [3, 21]
inactive: Potency [16] | outcome [1] | outcome [2] | activity change, negative = inhibition ([3]; at 57.5 µM (top of the series)) -1.63% and -0.961% | Potency [4] | outcome [5]

O=C(O)CCCCC(=O)O
inactive: Potency [13] | Potency [14] | Potency [15] | Potency [16] | Potency [17]

COc1cccc2c1C(=O)c1c(O)c3c(c(O)c1C2=O)C[C@@](O)(C(=O)CO)C[C@@H]3O[C@H]1C[C@H](N)[C@H](O)[C@H](C)O1
active: Potency [13] 0.316 µM | Potency [14] 0.251 µM | Potency [15] 0.199 µM | Potency [16] 0.501 µM | Potency [17] 1 µM

CC(O)C(=O)O (stereo unspecified)
inactive: Potency [13] | Potency [14] | Potency [15] | Potency [16] | Potency [17]

Oc1c(Cl)cc(Cl)cc1Sc1cc(Cl)cc(Cl)c1O
13.2%: max response [3, 21]
active: Potency [13] 31.6 µM
inactive: Potency [17] | activity change, negative = inhibition ([3]; at 57.5 µM (top of the series)) 0.0363%
9.87%: max response [3, 20]

CC/C(=C(/CC)c1ccc(O)cc1)c1ccc(O)cc1
inactive: Potency [13] | Potency [14] | Potency [15] | Potency [16] | Potency [17] | activity change, negative = inhibition ([3]; at 57.5 µM (top of the series)) 9.04%
18.5%: max response [3, 21]
9.58%: max response [3, 20]

COC1=CC(=O)C[C@@H](C)[C@]12Oc1c(Cl)c(OC)cc(OC)c1C2=O
4.54%: max response [3, 20]
22.2%: max response [3, 21]
inactive: Potency [13] | Potency [14] | Potency [15] | Potency [16] | Potency [17] | activity change, negative = inhibition ([3]; at 57.5 µM (top of the series)) 14.1%

COc1cc(-c2ccc(=O)[nH]n2)ccc1OC(F)F
inactive: outcome [1] | outcome [2] | Potency [4] | outcome [5] | outcome [6] | Potency [7] | Potency [19] | Potency [8] | Potency [9] | Potency [10] | Potency [18] | Potency [11]

CC(=O)Oc1ccc(C(c2ccc(OC(C)=O)cc2)c2ccccn2)cc1
-14.3%: max response [3, 21]
inactive: Potency [13] | Potency [14] | Potency [15] | Potency [16] | Potency [17] | activity change, negative = inhibition ([3]; at 25.7 µM (top of the series)) -1.79%
-13.8%: max response [3, 20]

C[C@]12CC[C@@H]3c4ccc(O)cc4CC[C@H]3[C@@H]1CC[C@@H]2O
inactive: Potency [13] | Potency [14] | Potency [15] | Potency [16] | outcome [1] | Potency [17] | outcome [2] | Potency [4] | outcome [5] | outcome [6] | Potency [7] | Potency [10] | Potency [11]

Source: PubChem BioAssay (NCATS)
